# The campaign covered roughly 190,000 compounds. About 1,300 (0.68%) were called active. Rule as the data show it: active = inhibition above about 50%; inactive = the rest. What follows is part of a selection rich in actives, with near analogues and random picks from the rest.
# Molecular target: Mannose-6-phosphate isomerase (Homo sapiens) (UniProt P34949)
# Test: human PMI inhibitors, high substrate, primary screen, biochemical, fluorescence intensity, high mannose 6-phosphate (AID 1220)
# Settings: recombinant PMI enzyme, coupled fluorescence intensity; at 20 µM; stronger effect = higher value
# Sequence of Mannose-6-phosphate isomerase (Homo sapiens) (P34949 whole entry, looked up): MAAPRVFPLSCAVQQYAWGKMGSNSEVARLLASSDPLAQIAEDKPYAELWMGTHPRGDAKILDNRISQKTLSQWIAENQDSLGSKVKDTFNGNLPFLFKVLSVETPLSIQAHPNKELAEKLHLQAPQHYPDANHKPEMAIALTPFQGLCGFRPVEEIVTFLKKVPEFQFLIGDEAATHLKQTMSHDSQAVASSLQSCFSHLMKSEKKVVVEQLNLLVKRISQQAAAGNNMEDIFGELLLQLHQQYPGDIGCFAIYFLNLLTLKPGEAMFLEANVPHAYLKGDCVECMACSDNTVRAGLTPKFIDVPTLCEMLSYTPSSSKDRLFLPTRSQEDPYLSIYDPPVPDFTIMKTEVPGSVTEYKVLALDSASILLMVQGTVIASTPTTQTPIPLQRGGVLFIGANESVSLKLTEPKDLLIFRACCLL
row,SMILES,inhibition
1,O=[N+]([O-])c1ccc(O)c(/C=N/Nc2ccccn2)c1,-20.1% (inactive)
2,Cc1ccc(N2C(=O)c3cccc(Oc4ccc(Cl)cc4)c3C2=O)c(C)c1,50.4% (active)
3,CCC(=O)c1ccc(N2CCN(C(=O)c3cccc(F)c3)CC2)c(F)c1,7.7% (inactive)
4,O=C(Nc1cccc2nsnc12)c1ccc(-c2ccc(Br)cc2)o1,50.3% (active)
5,O=C(c1ccc(S(=O)(=O)N2CCCCC2)cc1)N1CCc2ccccc2C1,11.9% (inactive)
6,CC(=O)c1c(C)nc(-c2ccccc2)nc1N,-1.3% (inactive)
7,Cn1cc(/C=N\O)nc2c(=O)n(-c3ccccc3)c(=O)nc1-2,56.5% (active)
8,CCCn1c(SCC(=O)NCc2ccc(OC)cc2)n[nH]c1=O,11.2% (inactive)
9,COc1cccc(OC)c1C(=O)NC(=S)Nc1ccc2oc(=O)ccc2c1,10.5% (inactive)
10,Cc1[nH]c(=S)[nH]c(=O)c1CCCO,5.3% (inactive)
11,CC(C)c1nccn1S(=O)(=O)c1cccc([N+](=O)[O-])c1,-2.8% (inactive)
12,c1ccc2c(c1)nc1sccn12,-4.9% (inactive)
13,CC1(C)CC(=O)C(/C=N/c2ccccn2)=C(O)C1,-6.9% (inactive)
14,Cn1c(SCC(=O)N/N=C/C=C/c2ccco2)nc2ccccc21,45.7% (inactive)
15,CCN(CC)S(=O)(=O)c1cc(-c2nnc(-c3ccc(Br)cc3)o2)ccc1Cl,3.4% (inactive)
16,O=C(c1cc2nc(-c3ccc(Cl)cc3)cc(C(F)(F)F)n2n1)N1CCOCC1,9.1% (inactive)
17,O=C(Cn1cc(C(F)(F)F)cc(Cl)c1=O)Nc1cc(Cl)cc(Cl)c1,13.7% (inactive)
18,CS(=O)(=O)N1CCN(Cc2ccc([N+](=O)[O-])cc2)CC1,11.9% (inactive)
19,CCc1ccc(N=c2c([N+](=O)[O-])nn(-c3ccccc3)n2O)cc1,2.1% (inactive)
20,CCOC(=O)c1nn(-c2ccccc2)c(=O)c2c(N)scc12,63.3% (active)
21,Cc1cc([N+](=O)[O-])ccc1NC(=O)C[n+]1ccc(N(C)C)cc1,-1.5% (inactive)
22,O=C(Nc1nc(-c2cccs2)cs1)c1ccco1,12.4% (inactive)
23,CC(=O)N1N=C(c2cccc([N+](=O)[O-])c2)OC1c1cccc(Br)c1 (centres undefined),4.5% (inactive)
24,COc1cc(N2CCCC2)ccc1[N+](=O)[O-],19.4% (inactive)
25,COc1ccc(NC(=S)N(CCN2CCOCC2)Cc2cc3cc4c(cc3[nH]c2=O)OCO4)cc1,14.7% (inactive)

row,SMILES,inhibition
1,Cc1c2cnn(-c3ccccc3)c(=O)c2c(C)n1CCCC(=O)N1CCN(c2ncccn2)CC1,-2.5% (inactive)
2,O=C(O)c1cccc(NS(=O)(=O)c2ccc(-c3ccc(S(=O)(=O)Nc4cccc(C(=O)O)c4)cc3)cc2)c1,53.1% (active)
3,CC1CCN(c2ccccc2N)CC1,2% (inactive)
4,CC(=O)C1=C(C)OC(N)=C(C#N)C1c1cccc([N+](=O)[O-])c1 (centres undefined),56.7% (active)
5,COc1cc(/C=C2\SC(c3ccc(C)cc3)=NC2=O)cc(OC)c1O,26.7% (inactive)
6,COc1ccccc1NC(=S)NCc1ccco1,-7.4% (inactive)
7,O=C(NCCc1ccccc1)c1ccccc1F,8.3% (inactive)
8,Cc1ccc(NC(=O)CS(=O)CC(=O)NCCCN(C)c2ccccc2)cc1 (centres undefined),11.5% (inactive)
9,O=C1C=CC(=O)C(C2=C3C(=O)N(CCc4ccccc4)CC(=O)N3CCC2)=C1,50.6% (active)
10,Nc1[nH]ncc1-c1ccc(Cl)cc1,-1.5% (inactive)
11,CC1Cc2ccccc2N1C(=O)CSc1nnc(-c2ccccc2)c(-c2ccccc2)n1 (centres undefined),37.9% (inactive)
12,Cc1cc(Cl)ccc1Oc1ccc(C(N)=O)cc1[N+](=O)[O-],5.8% (inactive)
13,O=C(Nc1ccc([N+](=O)[O-])cc1)Nc1ccc(N2CCOCC2)c2nonc12,57.9% (active)
14,Cn1c(-c2ccc(F)cc2)cnc1NCc1cc2c(cc1[N+](=O)[O-])OCO2,15.7% (inactive)
15,Cc1ccc(Sc2cnc(N)nc2C)cc1,3.4% (inactive)
16,O=C(CN1CCC(C(O)(c2ccccc2)c2ccccc2)CC1)Nc1ccccc1,-1.7% (inactive)
17,CN(CCO)c1cc(N2CCN(C(=O)c3ccco3)CC2)c2nonc2c1[N+](=O)[O-],12.4% (inactive)
18,Fc1ccc(NC(=S)N2CCn3cccc3C2c2cccnc2)cc1 (centres undefined),1% (inactive)
19,CCOc1ccc(C(=O)CCNC(Cc2cnc[nH]2)C(=O)O)cc1 (centres undefined),3.4% (inactive)
20,CCN1C(=O)/C(=C\C=C2/C=CC=CN2CC)SC1=S,65.6% (active)
21,Nc1nn2c(-c3ccccc3)cc(=O)[nH]c2c1N=Nc1ccc(Br)cc1,12.3% (inactive)
22,O=C(NCc1ccccc1)Nc1cccn(Cc2c(F)cccc2Cl)c1=O,53.7% (active)
23,CC(C)CN1C(=O)/C(=C(/C#N)C(=O)NC2CCCCC2)c2ccccc21,20% (inactive)
24,COc1nnc(-c2ccc(N3CCCCC3)c(NC(C)=O)c2)c2ccccc12,-9.2% (inactive)

# Reference: PubChem BioAssay AID1220 (Sanford-Burnham Center for Chemical Genomics, 2008)
